# Experiments:
# Test in all cases: DAPPL (digital affinity profiling via proximity ligation, sequencing); 10 mM Tris-HCl pH 7.5, 50 mM NaCl, 1 mM DTT, 4% glycerol, room temperature, 30 min; GST-TFs on glutathione beads, 16-mer random dsDNA library, 0.1% formaldehyde crosslink after washing; high values mean tight binding
# FLI1 = biological target: T1, FLI1 (Homo sapiens, UniProt Q01543 1-452); conditions: protein: recombinant; tags: N-terminal GST; dsDNA, one strand shown
# T1 sequence: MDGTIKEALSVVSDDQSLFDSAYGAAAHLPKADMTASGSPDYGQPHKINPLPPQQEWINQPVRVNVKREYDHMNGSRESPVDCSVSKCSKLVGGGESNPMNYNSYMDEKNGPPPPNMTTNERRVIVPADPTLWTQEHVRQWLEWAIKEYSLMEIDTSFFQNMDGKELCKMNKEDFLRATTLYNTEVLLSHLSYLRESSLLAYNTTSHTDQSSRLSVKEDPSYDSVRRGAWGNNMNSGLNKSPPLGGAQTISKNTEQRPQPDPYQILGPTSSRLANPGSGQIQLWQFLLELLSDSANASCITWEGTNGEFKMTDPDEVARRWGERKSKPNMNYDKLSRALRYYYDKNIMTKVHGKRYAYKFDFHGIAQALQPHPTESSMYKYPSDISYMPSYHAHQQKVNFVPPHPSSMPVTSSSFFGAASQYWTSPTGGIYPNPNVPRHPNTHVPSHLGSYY
# Summary of the method: (§1)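 The binding signal reported is, for every hexamer, its read frequency for a factor over its read frequency for the tag-only sample. Reads came from pools of yeast-expressed, GST-fused human transcription factors on glutathione beads, barcoded with DNA and mixed with that sample, which were incubated with 200 nmole of a random double-stranded 16-mer DNA library in Tris/NaCl/DTT/glycerol buffer at room temperature for 30 min. After washing, the pools were crosslinked with 0.1% formaldehyde, proximity-ligated with BsaI/T4 ligase for 1 h at 37 °C, PCR-amplified and sequenced on an Illumina NextSeq500.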
# ELK1 = biological target: T2, ELK1 (Homo sapiens, UniProt P19419 1-428); conditions: protein: recombinant; tags: N-terminal GST; dsDNA, one strand shown
# T2 sequence: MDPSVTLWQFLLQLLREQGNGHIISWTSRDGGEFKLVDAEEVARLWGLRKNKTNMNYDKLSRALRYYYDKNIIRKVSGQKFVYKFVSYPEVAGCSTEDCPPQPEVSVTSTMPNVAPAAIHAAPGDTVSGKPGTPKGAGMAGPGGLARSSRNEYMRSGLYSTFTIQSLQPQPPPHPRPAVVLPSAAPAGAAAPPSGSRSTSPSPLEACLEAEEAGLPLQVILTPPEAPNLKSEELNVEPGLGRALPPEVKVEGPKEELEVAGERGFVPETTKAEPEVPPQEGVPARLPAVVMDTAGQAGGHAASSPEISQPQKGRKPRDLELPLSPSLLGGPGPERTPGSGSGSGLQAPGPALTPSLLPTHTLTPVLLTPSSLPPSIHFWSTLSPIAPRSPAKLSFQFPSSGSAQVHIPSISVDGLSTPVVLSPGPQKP
# Summary of the method: as §1
# GABPA = biological target: T3, GABPA (Homo sapiens, UniProt Q06546 1-454); conditions: protein: recombinant; tags: N-terminal GST; dsDNA, one strand shown
# T3 sequence: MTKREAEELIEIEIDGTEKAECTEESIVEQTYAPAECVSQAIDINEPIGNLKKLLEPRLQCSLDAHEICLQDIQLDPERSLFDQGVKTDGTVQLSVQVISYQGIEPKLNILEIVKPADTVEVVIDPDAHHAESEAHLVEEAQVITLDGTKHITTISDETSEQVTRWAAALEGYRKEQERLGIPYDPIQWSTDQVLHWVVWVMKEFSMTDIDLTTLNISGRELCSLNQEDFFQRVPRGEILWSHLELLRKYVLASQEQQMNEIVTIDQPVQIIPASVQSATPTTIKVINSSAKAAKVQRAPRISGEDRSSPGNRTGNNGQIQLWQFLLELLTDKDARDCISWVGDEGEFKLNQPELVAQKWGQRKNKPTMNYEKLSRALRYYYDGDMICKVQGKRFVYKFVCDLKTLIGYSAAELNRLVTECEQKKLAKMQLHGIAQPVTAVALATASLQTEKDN
# Summary of the method: as §1
# ERG = biological target: T4, ERG (Homo sapiens, UniProt P11308 1-479); conditions: protein: recombinant; tags: N-terminal GST; dsDNA, one strand shown
# T4 sequence: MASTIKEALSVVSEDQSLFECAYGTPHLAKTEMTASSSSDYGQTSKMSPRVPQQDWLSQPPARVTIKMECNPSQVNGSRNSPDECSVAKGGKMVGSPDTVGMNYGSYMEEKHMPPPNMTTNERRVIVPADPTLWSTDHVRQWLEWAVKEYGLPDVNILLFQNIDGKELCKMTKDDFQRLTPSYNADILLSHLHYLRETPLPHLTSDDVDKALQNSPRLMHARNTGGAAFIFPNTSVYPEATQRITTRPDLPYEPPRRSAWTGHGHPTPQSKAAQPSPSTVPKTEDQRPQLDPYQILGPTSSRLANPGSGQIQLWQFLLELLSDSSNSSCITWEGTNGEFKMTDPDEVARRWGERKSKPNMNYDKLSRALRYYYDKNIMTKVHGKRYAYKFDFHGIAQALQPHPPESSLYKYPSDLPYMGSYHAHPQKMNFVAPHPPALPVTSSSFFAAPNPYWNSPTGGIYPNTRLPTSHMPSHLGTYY
# Summary of the method: as §1
# ELF1 = ELF1 (Homo sapiens, UniProt P32519 1-619); conditions: protein: recombinant; tags: N-terminal GST; dsDNA, one strand shown
# Chain of ELF1 (P32519 whole entry): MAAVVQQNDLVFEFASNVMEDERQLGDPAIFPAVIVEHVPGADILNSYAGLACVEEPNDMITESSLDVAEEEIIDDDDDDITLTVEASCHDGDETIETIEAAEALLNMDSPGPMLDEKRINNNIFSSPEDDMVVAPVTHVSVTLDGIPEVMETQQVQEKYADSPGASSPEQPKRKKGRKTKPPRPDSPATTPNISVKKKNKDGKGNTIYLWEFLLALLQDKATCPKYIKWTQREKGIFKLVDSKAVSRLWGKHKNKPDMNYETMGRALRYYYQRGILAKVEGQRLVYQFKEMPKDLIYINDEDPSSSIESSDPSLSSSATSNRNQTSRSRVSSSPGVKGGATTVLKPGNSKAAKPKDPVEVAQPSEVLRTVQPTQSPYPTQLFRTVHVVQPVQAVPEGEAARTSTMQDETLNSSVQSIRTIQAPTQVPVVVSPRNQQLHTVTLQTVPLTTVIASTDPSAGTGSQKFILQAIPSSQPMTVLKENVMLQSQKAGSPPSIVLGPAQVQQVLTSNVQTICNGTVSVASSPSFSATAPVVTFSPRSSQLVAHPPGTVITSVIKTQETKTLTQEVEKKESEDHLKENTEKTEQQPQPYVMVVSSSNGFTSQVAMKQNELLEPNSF
# Summary of the method: as §1
# EHF = biological target: T5, EHF (Homo sapiens, UniProt Q9NZC4 1-300); conditions: protein: recombinant; tags: N-terminal GST; dsDNA, one strand shown
# T5 sequence: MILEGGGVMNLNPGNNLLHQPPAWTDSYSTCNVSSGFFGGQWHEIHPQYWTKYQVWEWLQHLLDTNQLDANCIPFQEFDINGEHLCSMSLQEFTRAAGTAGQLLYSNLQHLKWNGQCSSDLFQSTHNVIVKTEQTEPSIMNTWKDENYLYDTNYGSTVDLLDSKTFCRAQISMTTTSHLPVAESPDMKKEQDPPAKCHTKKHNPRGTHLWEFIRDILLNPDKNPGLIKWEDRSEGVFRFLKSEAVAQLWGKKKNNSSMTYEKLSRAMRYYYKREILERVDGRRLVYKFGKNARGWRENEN
# Summary of the method: as §1
# SPI1 = SPI1 (Homo sapiens, UniProt P17947 1-270); conditions: protein: recombinant; tags: N-terminal GST; dsDNA, one strand shown
# Summary of the method: as §1
# SPIB = SPIB (Homo sapiens, UniProt Q01892 1-262); conditions: protein: recombinant; tags: N-terminal GST; dsDNA, one strand shown
# Chain of SPIB (Q01892 whole entry): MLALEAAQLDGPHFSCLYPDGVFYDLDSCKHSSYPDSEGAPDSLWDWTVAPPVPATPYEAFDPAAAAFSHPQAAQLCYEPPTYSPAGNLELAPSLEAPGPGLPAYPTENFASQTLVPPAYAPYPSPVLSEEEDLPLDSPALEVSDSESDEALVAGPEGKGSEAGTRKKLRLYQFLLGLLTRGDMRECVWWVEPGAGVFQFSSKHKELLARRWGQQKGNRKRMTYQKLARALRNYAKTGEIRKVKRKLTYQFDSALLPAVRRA
# Summary of the method: as §1
# ELK3 = biological target: T6, ELK3 (Homo sapiens, UniProt P41970 1-407); conditions: protein: recombinant; tags: N-terminal GST; dsDNA, one strand shown
# T6 sequence: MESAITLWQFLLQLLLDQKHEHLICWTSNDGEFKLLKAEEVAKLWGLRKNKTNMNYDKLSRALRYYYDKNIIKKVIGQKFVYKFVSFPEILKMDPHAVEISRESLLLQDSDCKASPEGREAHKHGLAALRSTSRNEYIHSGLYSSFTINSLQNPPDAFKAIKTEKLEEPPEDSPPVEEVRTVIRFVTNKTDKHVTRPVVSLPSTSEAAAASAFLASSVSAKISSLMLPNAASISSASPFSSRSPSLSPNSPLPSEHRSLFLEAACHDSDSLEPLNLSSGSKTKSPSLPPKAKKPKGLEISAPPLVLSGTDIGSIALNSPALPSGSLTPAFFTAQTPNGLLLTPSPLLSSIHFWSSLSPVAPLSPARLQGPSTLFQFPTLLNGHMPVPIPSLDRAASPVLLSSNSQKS
# Summary of the method: as §1
# FEV = biological target: T7, FEV (Homo sapiens, UniProt Q99581 1-238); conditions: protein: recombinant; tags: N-terminal GST; dsDNA, one strand shown
# T7 sequence: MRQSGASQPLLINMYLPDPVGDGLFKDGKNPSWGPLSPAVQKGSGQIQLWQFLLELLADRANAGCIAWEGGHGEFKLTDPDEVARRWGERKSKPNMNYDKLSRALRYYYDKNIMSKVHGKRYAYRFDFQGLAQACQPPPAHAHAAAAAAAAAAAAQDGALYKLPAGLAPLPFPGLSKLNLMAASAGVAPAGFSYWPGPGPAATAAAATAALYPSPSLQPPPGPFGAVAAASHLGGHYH
# Summary of the method: as §1
# ETV5 = ETV5 (Homo sapiens, UniProt P41161 1-510); conditions: protein: recombinant; tags: N-terminal GST; dsDNA, one strand shown
# Chain of ETV5 (P41161 whole entry): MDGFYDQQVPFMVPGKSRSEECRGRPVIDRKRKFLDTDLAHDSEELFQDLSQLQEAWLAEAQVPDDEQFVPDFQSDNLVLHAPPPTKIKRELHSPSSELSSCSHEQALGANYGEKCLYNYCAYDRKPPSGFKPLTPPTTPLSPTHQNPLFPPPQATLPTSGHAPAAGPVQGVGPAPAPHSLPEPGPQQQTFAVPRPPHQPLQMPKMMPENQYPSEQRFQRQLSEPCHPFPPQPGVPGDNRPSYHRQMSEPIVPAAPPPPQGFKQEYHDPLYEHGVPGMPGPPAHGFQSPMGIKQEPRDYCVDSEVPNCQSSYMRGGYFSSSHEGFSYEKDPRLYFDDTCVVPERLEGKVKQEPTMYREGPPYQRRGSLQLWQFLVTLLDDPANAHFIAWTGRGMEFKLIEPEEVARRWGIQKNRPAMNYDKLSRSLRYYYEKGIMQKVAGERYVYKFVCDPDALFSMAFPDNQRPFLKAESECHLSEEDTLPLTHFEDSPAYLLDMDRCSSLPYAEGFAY
# Summary of the method: as §1
# HSF1 = HSF1 (Homo sapiens, UniProt Q00613 1-529); conditions: protein: recombinant; tags: N-terminal GST; chain copies: 3; dsDNA, one strand shown
# Chain of HSF1 (Q00613 whole entry): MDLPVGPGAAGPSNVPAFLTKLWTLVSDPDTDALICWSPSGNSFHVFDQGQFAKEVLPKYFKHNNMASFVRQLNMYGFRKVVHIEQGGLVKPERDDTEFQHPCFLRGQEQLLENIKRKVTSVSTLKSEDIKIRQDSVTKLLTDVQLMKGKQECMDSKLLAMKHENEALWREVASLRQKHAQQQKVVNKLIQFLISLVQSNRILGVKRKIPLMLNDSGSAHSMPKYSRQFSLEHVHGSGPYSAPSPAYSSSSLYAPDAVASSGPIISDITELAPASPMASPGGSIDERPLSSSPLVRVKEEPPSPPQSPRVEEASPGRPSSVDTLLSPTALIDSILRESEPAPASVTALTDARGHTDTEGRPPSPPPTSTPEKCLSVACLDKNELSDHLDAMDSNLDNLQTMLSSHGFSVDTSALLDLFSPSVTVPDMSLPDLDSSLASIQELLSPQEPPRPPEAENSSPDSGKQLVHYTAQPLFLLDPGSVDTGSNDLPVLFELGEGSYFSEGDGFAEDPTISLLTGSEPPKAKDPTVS
# Summary of the method: as §1
# SPIC = biological target: T8, SPIC (Homo sapiens, UniProt Q8N5J4 1-248); conditions: protein: recombinant; tags: N-terminal GST; dsDNA, one strand shown
# T8 sequence: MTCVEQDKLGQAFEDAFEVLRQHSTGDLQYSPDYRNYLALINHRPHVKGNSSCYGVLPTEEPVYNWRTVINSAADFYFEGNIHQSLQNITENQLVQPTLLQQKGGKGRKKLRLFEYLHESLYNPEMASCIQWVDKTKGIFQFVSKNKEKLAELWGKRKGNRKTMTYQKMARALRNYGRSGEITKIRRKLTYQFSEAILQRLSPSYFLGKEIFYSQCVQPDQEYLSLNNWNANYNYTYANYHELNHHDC
# Summary of the method: as §1
# ELF4 = ELF4 (Homo sapiens, UniProt Q99607 1-663); conditions: protein: recombinant; tags: N-terminal GST; dsDNA, one strand shown
# Chain of ELF4 (Q99607 whole entry): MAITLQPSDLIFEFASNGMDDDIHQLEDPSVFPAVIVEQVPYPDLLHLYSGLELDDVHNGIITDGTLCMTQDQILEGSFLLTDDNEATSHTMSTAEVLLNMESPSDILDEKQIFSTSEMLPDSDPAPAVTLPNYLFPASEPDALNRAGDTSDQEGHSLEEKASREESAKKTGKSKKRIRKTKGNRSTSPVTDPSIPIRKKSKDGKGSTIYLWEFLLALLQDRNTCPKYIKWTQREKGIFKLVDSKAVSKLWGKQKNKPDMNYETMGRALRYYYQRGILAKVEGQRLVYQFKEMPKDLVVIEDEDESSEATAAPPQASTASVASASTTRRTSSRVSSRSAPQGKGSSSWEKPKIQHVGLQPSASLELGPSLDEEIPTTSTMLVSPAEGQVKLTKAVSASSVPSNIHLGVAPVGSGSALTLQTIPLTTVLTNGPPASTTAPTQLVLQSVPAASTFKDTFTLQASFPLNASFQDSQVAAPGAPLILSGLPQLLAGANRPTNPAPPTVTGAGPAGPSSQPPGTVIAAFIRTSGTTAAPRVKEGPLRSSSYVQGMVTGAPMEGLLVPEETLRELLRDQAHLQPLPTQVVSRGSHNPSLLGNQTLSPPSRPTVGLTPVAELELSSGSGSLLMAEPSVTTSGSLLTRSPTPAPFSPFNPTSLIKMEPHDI
# Summary of the method: as §1
# ELK4 = biological target: T9, ELK4 (Homo sapiens, UniProt P28324-2 1-405); conditions: protein: recombinant; tags: N-terminal GST; dsDNA, one strand shown
# T9 sequence: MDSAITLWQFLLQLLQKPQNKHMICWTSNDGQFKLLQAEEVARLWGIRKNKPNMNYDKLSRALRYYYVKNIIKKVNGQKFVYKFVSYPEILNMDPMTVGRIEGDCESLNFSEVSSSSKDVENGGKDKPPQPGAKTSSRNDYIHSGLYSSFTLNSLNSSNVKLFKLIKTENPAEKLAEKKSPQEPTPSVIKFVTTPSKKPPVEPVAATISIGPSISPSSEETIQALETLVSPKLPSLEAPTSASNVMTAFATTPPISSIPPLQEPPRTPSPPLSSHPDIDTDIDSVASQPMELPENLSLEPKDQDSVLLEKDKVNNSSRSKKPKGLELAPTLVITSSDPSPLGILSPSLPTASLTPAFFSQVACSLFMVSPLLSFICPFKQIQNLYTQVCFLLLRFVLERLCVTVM
# Summary of the method: as §1
# ETV2 = biological target: T10, ETV2 (Homo sapiens, UniProt O00321 1-342); conditions: protein: recombinant; tags: N-terminal GST; dsDNA, one strand shown
# T10 sequence: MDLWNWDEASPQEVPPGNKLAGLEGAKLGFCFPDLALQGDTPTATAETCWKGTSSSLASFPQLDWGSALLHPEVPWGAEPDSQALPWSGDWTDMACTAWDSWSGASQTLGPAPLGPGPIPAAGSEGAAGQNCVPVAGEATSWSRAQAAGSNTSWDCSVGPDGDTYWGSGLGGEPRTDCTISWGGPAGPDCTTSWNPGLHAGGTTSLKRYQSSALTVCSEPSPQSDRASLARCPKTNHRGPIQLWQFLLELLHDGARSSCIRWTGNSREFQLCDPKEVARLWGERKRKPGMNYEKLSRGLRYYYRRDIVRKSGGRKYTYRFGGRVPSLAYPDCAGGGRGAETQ
# Summary of the method: as §1
# ELF3 = biological target: T11, ELF3 (Homo sapiens, UniProt P78545 1-371); conditions: protein: recombinant; tags: N-terminal GST; dsDNA, one strand shown
# T11 sequence: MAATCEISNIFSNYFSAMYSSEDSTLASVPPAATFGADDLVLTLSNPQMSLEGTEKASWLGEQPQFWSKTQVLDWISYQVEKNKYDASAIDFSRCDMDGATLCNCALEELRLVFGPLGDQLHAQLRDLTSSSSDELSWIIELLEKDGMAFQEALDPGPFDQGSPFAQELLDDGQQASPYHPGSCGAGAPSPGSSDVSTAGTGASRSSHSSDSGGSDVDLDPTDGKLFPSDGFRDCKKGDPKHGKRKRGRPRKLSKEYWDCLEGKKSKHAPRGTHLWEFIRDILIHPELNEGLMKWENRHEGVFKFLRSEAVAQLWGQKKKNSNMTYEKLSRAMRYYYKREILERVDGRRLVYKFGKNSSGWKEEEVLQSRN
# Summary of the method: as §1
# ETV1 = ETV1 (Homo sapiens, UniProt P50549 1-477); conditions: protein: recombinant; tags: N-terminal GST; dsDNA, one strand shown
# Chain of ETV1 (P50549 whole entry): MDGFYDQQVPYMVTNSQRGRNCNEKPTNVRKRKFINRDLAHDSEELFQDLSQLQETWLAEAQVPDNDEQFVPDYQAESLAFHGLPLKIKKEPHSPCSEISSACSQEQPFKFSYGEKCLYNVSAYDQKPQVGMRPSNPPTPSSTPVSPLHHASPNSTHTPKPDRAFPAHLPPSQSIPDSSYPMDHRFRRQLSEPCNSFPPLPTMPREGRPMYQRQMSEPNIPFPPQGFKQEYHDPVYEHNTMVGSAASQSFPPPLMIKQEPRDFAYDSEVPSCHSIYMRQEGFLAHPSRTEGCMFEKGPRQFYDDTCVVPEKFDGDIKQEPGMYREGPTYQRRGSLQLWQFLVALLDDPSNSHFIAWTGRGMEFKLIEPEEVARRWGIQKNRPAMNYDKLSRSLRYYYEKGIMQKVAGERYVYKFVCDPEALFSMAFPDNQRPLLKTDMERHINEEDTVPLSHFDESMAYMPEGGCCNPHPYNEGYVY
# Summary of the method: as §1
sequence,measurement,setting,value
TGCCCC,binding signal,FLI1,"1.13 fold enrichment (6-mer frequency, TF over GST control)"
same,binding signal,ELK1,"1.2 fold enrichment (6-mer frequency, TF over GST control)"
same,binding signal,GABPA,"1.27 fold enrichment (6-mer frequency, TF over GST control)"
same,binding signal,ERG,"1.28 fold enrichment (6-mer frequency, TF over GST control)"
same,binding signal,ELF1,"1.27 fold enrichment (6-mer frequency, TF over GST control)"
same,binding signal,EHF,"1.32 fold enrichment (6-mer frequency, TF over GST control)"
same,binding signal,SPI1,"1.31 fold enrichment (6-mer frequency, TF over GST control)"
same,binding signal,SPIB,"1.13 fold enrichment (6-mer frequency, TF over GST control)"
same,binding signal,ELK3,"1.18 fold enrichment (6-mer frequency, TF over GST control)"
same,binding signal,FEV,"1.36 fold enrichment (6-mer frequency, TF over GST control)"
same,binding signal,ETV5,"1.24 fold enrichment (6-mer frequency, TF over GST control)"
same,binding signal,HSF1,"1.01 fold enrichment (6-mer frequency, TF over GST control)"
same,binding signal,SPIC,"1.41 fold enrichment (6-mer frequency, TF over GST control)"
same,binding signal,ELF4,"1.26 fold enrichment (6-mer frequency, TF over GST control)"
same,binding signal,ELK4,"1.51 fold enrichment (6-mer frequency, TF over GST control)"
same,binding signal,ETV2,"1.21 fold enrichment (6-mer frequency, TF over GST control)"
same,binding signal,ELF3,"1.11 fold enrichment (6-mer frequency, TF over GST control)"
same,binding signal,ETV1,"1.19 fold enrichment (6-mer frequency, TF over GST control)"

# Reference: paper PMC7862700, “An all-to-all approach to the identification of sequence-specific readers for epigenetic DNA modifications on cytosine”
